Source: PubChem
EBNA-1 inhibitor = blocks EBNA-1 binding to DNA. EBNA-1 DNA binding, fluorescence polarization. inhibition, % at 14.8 µM. 300,000 compounds, 0.34% hits. AID 1950; in the data active = inhibition above about 28%
MEX-5 binding = C. elegans MEX-5 TCR-2 RNA binding activity; Q9XUB2; MEX-5/FITC-TCR2 RNA binding, fluorescence polarization; hits give low values; activity score (negative = inhibition of binding), % at 10 µM; 300,000 compounds, 0.38% hits; AID 1832;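 active = inhibition past about -25% in most replicates, and total fluorescence under double the plate's negative control median, limit read from the data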
ZTA DNA inh = counter-screen for EBNA-1 inhibitors: inhibitors of Epstein-Barr virus ZTA. ZTA-DNA binding, fluorescence polarization. inhibition, % at 11 µM. 320,000 compounds, 0.15% hits. P03206. AID 2234; in the data active = inhibition above about 33%
Target sequence (P03206 whole entry, looked up): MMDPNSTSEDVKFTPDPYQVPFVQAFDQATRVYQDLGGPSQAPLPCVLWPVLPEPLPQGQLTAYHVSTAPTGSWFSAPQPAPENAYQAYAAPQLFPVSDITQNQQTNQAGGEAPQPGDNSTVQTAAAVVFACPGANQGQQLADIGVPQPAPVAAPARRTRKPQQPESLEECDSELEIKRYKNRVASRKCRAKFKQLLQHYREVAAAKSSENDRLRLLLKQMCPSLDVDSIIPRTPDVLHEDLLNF
EBV gp42 inh = blocks Epstein-Barr virus glycoprotein 42 binding. Fluorescence polarization binding assay, mP read-out. inhibition, % (tested at 21.74 µM). 220,000 compounds, 0.42% hits; in the data active = inhibition above about 50%
Target sequence (Q1HVG2 whole entry, looked up): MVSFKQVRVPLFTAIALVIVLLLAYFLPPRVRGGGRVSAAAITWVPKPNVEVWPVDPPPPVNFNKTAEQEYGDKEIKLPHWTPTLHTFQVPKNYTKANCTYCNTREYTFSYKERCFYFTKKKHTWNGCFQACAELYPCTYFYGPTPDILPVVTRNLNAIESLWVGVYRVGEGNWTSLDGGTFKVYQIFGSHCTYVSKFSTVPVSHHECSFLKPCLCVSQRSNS
Of the large screens only hits and unclear results are named; the others gave an inactive call. Rows were chosen to be rich in hits. Some 1% of all compounds tested hit in one or more screens of this group.

C=CCOc1c(Cl)cc(CNc2ccc(C)c(Cl)c2)cc1OC	none
N#Cc1c(NC(=O)C2CC(c3ccccc3O)=NO2)sc2c1CCC2 (stereo not given)	EBNA-1 inhibitor 34.2
N=c1c(S(=O)(=O)c2ccc(Cl)cc2)cc2c(=O)n3ccccc3nc2n1CCc1ccccc1	MEX-5 binding -63.0 (no result: EBV gp42 inh)
C=CCN1C(=O)/C(=C2/Sc3ccc(OC)cc3N2C)SC1=Nc1ccc(OC)cc1	none
CCOC(=O)c1c(C)[nH]c(C)c1C(=O)CSc1nc2ccccc2n1CC	EBV gp42 inh 122.0
CC1CCN(c2nc3ccccc3nc2C(C#N)C(=O)NC2CCCCC2)CC1 (stereo not given)	MEX-5 binding -28.8 (no result: EBV gp42 inh)
O=C1Nc2ccccc2C1=O	none (no result: EBV gp42 inh)
COc1ccc(/C=C2\N=C(c3c(-c4ccccc4)noc3C)OC2=O)cc1OC	EBV gp42 inh 56.9
CC(=O)C1=C(c2ccccc2)NC(=S)NC1c1ccc(O)c(O)c1 (stereo not given)	none
Cc1ccc(NC(=S)NCc2ccc3c(c2)OCO3)cc1C	none
CC(NC(=O)c1ccco1)C(=O)O (stereo not given)	none (no result: EBNA-1 inhibitor, MEX-5 binding, EBV gp42 inh)
O=C(CSc1nnc(-c2ccc(OC(F)F)cc2)o1)NCc1cccs1	EBNA-1 inhibitor 146.9, ZTA DNA inh 77.8
CCN1/C(=C/c2ccc3cc(C)ccc3[n+]2C)Sc2ccc3sccc3c21	EBV gp42 inh active (no result: EBNA-1 inhibitor, MEX-5 binding, ZTA DNA inh)
N=c1c(S(=O)(=O)c2ccc(Cl)cc2)cc2c(=O)n3ccccc3nc2n1CCN1CCOCC1	none
CCC(=O)c1ccc(OCC(=O)OCC(=O)NCC2CCCCC2)cc1	none (no result: EBV gp42 inh)
Nc1ccc(-c2nc3ccc(C(=O)O)cc3s2)cc1	EBV gp42 inh 98.8
Nc1ccc2nc3c(=O)n(CCc4ccccc4)c(=O)[nH]c3nc2c1	MEX-5 binding -52, EBV gp42 inh 174
CCOc1cc(/C=N/NC(N)=O)ccc1OCC(=O)Nc1ccc(C)c(C)c1	none
CCOc1ccc(CNc2ccc(N3CCCC3)cc2)cc1	EBNA-1 inhibitor 79.0, ZTA DNA inh 85.8
CCN(CC)C(=O)CSc1nnc2nnc3cc(Cl)ccc3n12	MEX-5 binding -31.7, EBV gp42 inh 66.6
Cc1ccc(C)c(NC(=O)CCC(=O)N/N=C/c2cc([N+](=O)[O-])ccc2O)c1	none
NC(=S)n1[nH]c(-c2ccc([N+](=O)[O-])cc2)c(N=Nc2cccc(Cl)c2)c1=O	EBV gp42 inh 100 (no result: EBNA-1 inhibitor, ZTA DNA inh)
Cc1cc(C)c2cc(C#N)c(SCC(=O)NCC3CCCO3)nc2c1 (stereo not given)	none
O=C(NCC(c1ccc(F)cc1)N1CCOCC1)c1ccco1 (stereo not given)	none (no result: EBV gp42 inh)
Nc1ccc2nc3c(=O)n(C4CCCCC4)c(=O)[nH]c3nc2c1	MEX-5 binding inconclusive, EBV gp42 inh 152
Cc1cccc(N2C(=O)C(O)=C(C(=O)c3cccs3)C2c2ccc(C(C)C)cc2)n1 (stereo not given)	none
Cc1ccc(-c2nn(-c3ccc(F)cc3)cc2C(=O)N(C)CC(=O)Nc2ccc(N3CCOCC3)cc2)cc1	none (no result: EBV gp42 inh)
CCOc1cc(Br)c(/C=C2/C(=O)N(C)C(=S)N2CC(=O)OC)cc1OC	MEX-5 binding -32
O=C(Nc1ccccc1)c1ccccc1NC(=O)[C@H]1CCCC[C@H]1C(=O)O	none (no result: EBV gp42 inh)
COC(=O)c1cc2c(C)cc3ccc(C)cn3c-2c1C(=O)OC	EBV gp42 inh 87.9
CCOc1ccc(/C=C2/SC(=O)NC2=S)cc1	none
CCN1/C(=C2/SC(=S)N(NC(C)=O)C2=O)Sc2ccc(Cl)cc21	none (no result: EBV gp42 inh)
Nc1ccc2nc(CCc3ccccc3)[nH]c2c1	none
Cc1cc2nc3c(=O)n(CCc4ccccc4)c(=O)[nH]c3nc2cc1N	MEX-5 binding inconclusive, EBV gp42 inh 158
COc1ccc(/C=N/N=C2/CC(C)(C)Cc3n[nH]c(=O)cc32)cc1	MEX-5 binding -81, EBV gp42 inh 70
Cc1c(N=C2Nc3cccc4cccc2c34)c(=O)n(-c2ccccc2)n1C	MEX-5 binding -41
O=C(C1=C(O)C(=O)N(c2nccs2)C1c1ccccc1)c1cc2ccccc2o1 (stereo not given)	EBV gp42 inh 157
COc1ccc(C2C=C(c3ccccc3)Nc3nc(NC(C)=O)nn32)cc1 (stereo not given)	EBV gp42 inh 58
Cc1ccc(CNC(=O)c2cnc3ccccc3n2)cc1	none (no result: EBV gp42 inh)
COc1ccc(C(=O)N/N=C(\C)c2ccc3c(c2)C2C=CCC2C(c2ccccc2)N3)cc1 (stereo not given)	none (no result: MEX-5 binding)
N=c1c(S(=O)(=O)c2ccc(Cl)cc2)cc2c(=O)n3ccccc3nc2n1C1CCCCC1	MEX-5 binding -45.8 (no result: EBV gp42 inh)
